Test results as given in PubChem BioAssay (Tox21).
Records with an inconclusive call do not appear. A call without a number means that no potency is given here. The source made the active and inactive calls. Calls follow the shape of the full dose curve.

Target: Acetylcholinesterase (Homo sapiens) (UniProt P22303)
Assay: Acetylcholinesterase (AChE) small molecule antagonists: fluorescence cell-based qHTS assay (AID 1347398); also: nearly all actives have a fitted effect of over 50% in size
Details: SH-SY5Y cells; Potency: AChE activity; outcome: AChE activity; series mostly up to 115 µM
How it was run: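 Cellular AChE inhibition: SH-SY5Y cells treated with test chemical for 30 min at 37 C, then acetylthiocholine hydrolysis followed over 40 min at room temperature via thiocholine-reactive Thiolite Green fluorescence (490/520 nm).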
Potency is read from the fitted curve at half-maximal effect.

Sequence of Acetylcholinesterase (Homo sapiens) (P22303 whole entry, looked up): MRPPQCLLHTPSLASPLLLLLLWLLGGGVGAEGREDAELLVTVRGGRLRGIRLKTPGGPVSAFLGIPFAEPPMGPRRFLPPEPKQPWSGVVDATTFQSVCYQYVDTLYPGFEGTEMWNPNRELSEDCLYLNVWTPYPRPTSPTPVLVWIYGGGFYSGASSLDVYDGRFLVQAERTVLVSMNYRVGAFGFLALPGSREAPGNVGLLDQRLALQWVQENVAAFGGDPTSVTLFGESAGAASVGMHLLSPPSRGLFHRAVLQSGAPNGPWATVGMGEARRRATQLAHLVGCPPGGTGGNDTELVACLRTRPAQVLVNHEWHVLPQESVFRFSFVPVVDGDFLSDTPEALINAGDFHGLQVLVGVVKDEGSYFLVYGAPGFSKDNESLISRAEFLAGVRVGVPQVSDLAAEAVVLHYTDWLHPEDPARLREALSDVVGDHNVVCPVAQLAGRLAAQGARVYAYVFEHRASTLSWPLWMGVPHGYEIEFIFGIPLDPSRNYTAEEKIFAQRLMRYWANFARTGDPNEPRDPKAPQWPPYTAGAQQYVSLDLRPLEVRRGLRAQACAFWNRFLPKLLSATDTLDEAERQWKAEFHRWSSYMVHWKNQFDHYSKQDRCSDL

Row | Compound | Potency | activity change, negative = inhibition
1 | COc1ccc2c(c1)C(=O)N(CCc1ccc(S(=O)(=O)NC(=O)NC3CCCCC3)cc1)C(=O)C2(C)C | inactive | –
2 | Cc1cc(O)c2c(O)c3c(O)cccc3cc2c1 | inactive | –
3 | COc1cc(-c2nc(NC(=O)c3cc4cc(C)cc(C)c4n3CC(=O)O)sc2CCC2CCCCC2)c(OC)cc1Cl | inactive | –
4 | CC(CN=Cc1ccccc1O)N=Cc1ccccc1O (centres undefined) | inactive | –
5 | CN1CCCC(n2nc(Cc3ccc(Cl)cc3)c3ccccc3c2=O)CC1 (centres undefined) | 13.8 µM (active) | –
6 | COC(=O)C(C)(C)C | inactive | –
7 | FC(F)OC(Cl)C(F)(F)F (centres undefined) | inactive | –
8 | COc1ccc(CCC(=O)c2c(O)cc(O[C@@H]3O[C@H](CO)[C@@H](O)[C@H](O)[C@H]3O[C@@H]3O[C@@H](C)[C@H](O)[C@@H](O)[C@H]3O)cc2O)cc1O | inactive | –
9 | C[C@@H]1C[C@H]2[C@@H]3CCC4=CC(=O)C=C[C@]4(C)[C@@]3(F)[C@@H](O)C[C@]2(C)[C@@]1(O)C(=O)CO | inactive | –
10 | CC(C)(O)c1ccc(C(C)(C)O)cc1 | inactive | –
11 | CC(=O)c1ccc2c(c1)Cc1ccccc1-2 | inactive | –
12 | c1csc(SSc2cccs2)c1 | inactive | –
13 | C=CC(=O)NCOCC(C)C | inactive | –
14 | CS(C)=O | inactive | –
15 | O=C1c2ccccc2C(=O)C1(O)O | inactive | –
16 | CCCCCCCC/C=C\CCCCCCCCCCCC(=O)O | inactive | –
17 | CCCCCCCCCCCCCCCC/C=C/C1CC(=O)OC1=O (centres undefined) | inactive | –
18 | Clc1cc(Cl)c2c(c1)N=C1CCCCCN1C2 | 0.617 µM (active) | –
19 | COc1cc(OC)nc(NC(=O)NS(=O)(=O)Nc2ccccc2C(=O)N(C)C)n1 | inactive | –
20 | CC/C=C\CCCCCCCCCCOC(C)=O | inactive | –
21 | COc1cc2nc(Cl)nc(N)c2cc1OC | inactive | –
22 | CC(C)(C)NCC(O)COc1ccc(NC(=O)NC2CCCCC2)cc1 (centres undefined) | inactive | –
23 | Cc1occc(=O)c1OC(=O)C(C)C | inactive | –
24 | OCCCc1cccnc1 | inactive | –
25 | Clc1cccnc1 | inactive | –
26 | CCCCN1C=CN(C)C1 | – | -2.29% [at 23.8 µM] (inactive)
27 | CCOCCOC(=O)/C=C/c1ccc(OC)cc1 | inactive | –
28 | COc1ccccc1OCC(O)CN1CCN(CC(=O)Nc2c(C)cccc2C)CC1 (centres undefined) | inactive | –
29 | CC(C)=CCCC(C)O (centres undefined) | inactive | –
